This is part of a sample that, as a whole, favours compounds with a hit. Of some 83,000 tested, about 20% had one in any assay.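 Note: values are percent growth. 100 is the growth of untreated cells, values between 100 and 0 indicate rising inhibition; between -100 and 0 indicates cell death.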 Unmarked numbers belong to inactive results. Activity calls are given as the source filed them. The calls were made as follows: active = growth percent below 10; inactive = the rest.
These molecules were tested on MDA-MB-468 breast (assay: NCI-60 one-dose screen, 48 h (100 = growth as untreated, 0 = no growth, -100 = all killed)). Details: 10 µM unless noted.

SMILES | growth
CN1CCN(c2ccc3c(C(N)=O)c(NC(=O)c4ccc(C(C)(C)C)cc4)sc3c2)CC1 | 90.7%
O=S(=O)(NCCNc1nccc(-c2c(-c3cccc(O)c3)nc3sccn23)n1)c1ccc(F)cc1 | 64.8%
CCn1cc(/C=C2\Oc3cc(OCC#N)ccc3C2=O)c2cc(OC)ccc21 | 20%
CCOc1cc(NC(=O)c2ccccc2)c(OCC)cc1N | 112%
CC(C)[C@@H](C)/C=C/[C@@H](C)[C@H]1CCC2=C3C=CC4=CC(=O)CC[C@]4(C)[C@H]3CC[C@@]21C | 97.3%
COc1ccc(Nc2nc(-c3cc(O)c(C)c(C)c3O)cs2)cc1 | -6.65% (active)
COc1ccc(C(O)c2cc3c(N)c(C(=O)Nc4cccc(Cl)c4C)sc3nc2C)cc1 (stereo not given) | 8.74% (active)
COC1=CC(c2ccc[nH]2)=N/C1=C\c1[nH]c(C)c(C)c1CCC(=O)OCc1ccccc1 | 15.6%
Nc1nc2ccccc2c2c(=O)c3ccc(Cl)cc3sc12 | 3.53% (active)
Cc1cc(Nc2nc(C(=O)Nc3ccccc3)nc3ccccc23)n[nH]1 | 68.9%
O=C(NCc1cn(Cc2cccc(Oc3ccccc3)c2)nn1)c1cccnc1NCc1ccc(Cl)cc1 | 17.3%
CC(C)CC1C(=O)N2CCC[C@H]2C2(O)O[C@](NC(=O)C3C=C4c5cccc6[nH]c(Br)c(c56)C[C@H]4N(C)C3)(C(C)C)C(=O)N12 (stereo not given in full) | 20.3%
O=C(N/N=C/c1ccc(F)cc1)c1ccccc1Nc1cccc(C(F)(F)F)c1 | 83.9%
CN(C)C(=O)Nc1nc2cc(Cl)c(Cl)cc2[nH]1 | -13.4% (active)
N/C(=N\C(N)=N\c1nc2ccccc2s1)c1cnccn1 | -24.8% (active)
CC1=C(/C=C/C(C)=C/C=C(C(=O)O)\C(C)=C\C(=O)O)C(C)(C)CCC1 | 109%
O=C1c2ccccc2OC=C(c2ccccc2)N1CCCCNc1ccc(S(=O)(=O)Nc2ncccn2)cc1 | 103%
O=C(CCCCCCCCC(=O)Nc1cccc(C2=NCCN2)c1)Nc1cccc(C2=NCCN2)c1 | 118%
C=C1CC[C@@H]2[C@](C)(COC(C)=O)[C@H](OC(C)=O)CC[C@@]2(C)[C@@H]1CC(Nc1ccc(S(=O)(=O)NC(C)=O)cc1)C1=CCOC1=O (stereo not given in full) | -53.9% (active)
COc1ccc2c(c1)O/C(=C\c1ccc([N+](=O)[O-])o1)C2=O | -46.5% (active)

SMILES | growth
CCCC/C(=C\c1ccc(O)c(O)c1)C(=O)NC(Cc1ccccc1)C(=O)C(=O)NCCc1ccc(OC)cc1 (stereo not given) | 93.2%
Cc1oc2nc[nH]c(=O)c2c1C(=O)/C=C/c1ccc(Cl)cc1 | 10.6%
CC1(C)Nc2cccc3c(N=Nc4ccc(N=Nc5ccccc5)c5ccccc45)ccc(c23)N1 | 95.9%
C[C@]12CCC3c4ccc(O)cc4C[C@@H](CCCCCCCCCS(=O)CCCC(F)(F)C(F)(F)F)C3C1CC[C@@H]2O (stereo not given in full) | 88%
CC1(C)[C@@H](O)CC[C@]2(C)[C@H]3CC[C@@H]4[C@H]5[C@H](C(=O)/C=C/c6ccc(C(F)(F)F)cc6)CC[C@]5(CO)CC[C@@]4(C)[C@]3(C)CC[C@@H]12 | 61.9%
CCN(CC)CCN1C(=O)c2cccc3c(-c4ccc5c(c4)ncn5C4CCCCC4)ccc(c23)C1=O | -6.34% (active)
N#Cc1ccc(NC(=O)c2sc3nc4c(cc3c2N)C(=O)CCC4)cc1 | 97.6%
COc1ccc2[nH]cc(-c3cc(N)n4nc(-c5c[nH]c6ccc(OC)cc56)cc4n3)c2c1 | -47.9% (active)
Cc1ncc(-c2ccnc(Nc3ccc(S(C)(=O)=O)cc3)n2)n1C(C)C | -48.8% (active)
CNC(=O)c1cc(Oc2cccc3nc(Nc4ccc(F)c(Cl)c4)ccc23)ccn1 | 6.51% (active)
COc1cccc(-c2nc(-c3ccc(NS(=O)(=O)c4ccccc4)cc3)[nH]c2-c2ccnc(Br)c2)c1 | 18.3%
Cc1ccccc1-c1cc(Cc2ccccc2O)c(=O)[nH]n1 | 170%
Nc1c(C(=O)Nc2c(Cl)cccc2Cl)sc2nc3c(cc12)CCCC3 | 82.3%
Cn1c(=O)[nH]c(=O)c2nc(CCC(=O)NCCC(=O)O)c(=O)[nH]c21 | 102%
COc1ccccc1/C=C1\Oc2cc(OCCN3CCC(Cc4ccccc4)CC3)ccc2C1=O | 76.4%
O=C(Nc1ccc(CN2CCc3nc4cc(O)c(O)cc4cc32)cc1)c1ccc(Cl)c(Cl)c1 | 97.4%
CCN(CC)c1cc(C)c2cc(NC(=O)c3cccc(OC)c3)ccc2n1 | 83.9%
Cc1nn(-c2ccccc2)c2nc3nc4c(c(N)c3c(-c3ccc(Cl)cc3)c12)CCC4 | 99.3%
CN(C)CCN1C(=O)c2cccc3c(-c4ccc(-c5nc6c7ccccc7c7ccccc7c6[nH]5)cc4)ccc(c23)C1=O | 108%
c1ccc2c(c1)oc1cc3sccc3nc12 | 102%
